The campaign covered roughly 53,000 sequences. About 3,700 (7%) were called active. The full list was thinned out, with actives kept by preference. Values without a mark were called inactive.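 Rule for the calls: active = gene knockdowns whose robust z-score for IL-1 alpha signal is at least 2 or at most -2, so actives lie on both sides; inactive = the rest.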
assay: Components of the Cytosolic LPS Sensing Pathway: Gene Identification via Genome-wide siRNA Screen; settings: RAW264.7 macrophages, IL-1a HTRF, actives lie on both sides, screened at 100 nM (by protocol), cells primed 5 h with Pam3CSK4 first
Source text: Non-canonical inflammasome activation by cytosolic LPS is a critical component of the host response to Gram-negative bacterial infection, however we lack a comprehensive understanding of the cellular processes that control this pathway. Here we describe a genome-wide siRNA screen to identify genes regulating the mouse macrophage IL-1 alpha response to cytosolic LPS.
RAW264.7 cells were maintained in complete DMEM media, comprising DMEM with 4.5 g/L glucose, 10% FBS (Gemini Bio-Products, West Sacramento, CA), 2 mM Glutamine (Lonza) and 20 mM HEPES (Lonza), hereafter complete DMEM.
The RNAi screen was conducted in 384-well format using the Ambion Silencer Mouse Genome siRNA Library (#4391425), which consists of three unique, nonoverlapping, nonpooled siRNAs for each of 17,000 gene targets. siRNA reagents ([…]) were stamped into 384-well white flat-bottom microplates (Corning, 3570) using a Velocity11 VPrep liquid handling system (Agilent) integrated into a BioCel robotic platform (Agilent) in columns 1-22, leaving columns 23-24 empty for negative (Ambion, Negative control #1) and positive (mouse Casp4) controls, respectively. The median value of each plate's negative control column was used to normalize sample wells, and the positive control was used to assess transfection efficiency and assay performance.
Lipofectamine RNAiMAX Transfection Reagent ([…]; Invitrogen) was added in […] serum-free, antibiotic-free media to plate wells using a Thermo Scientific Matrix WellMate and Microplate Stacker. Plates were incubated for 45 min at room temperature to allow for the sufficient formation of siRNA-lipid complexes. Cells were seeded at a density of 1x10^4 cells per well in 20 microL media containing 20% (vol/vol) FBS without antibiotics. The final concentration of siRNA in each well was 100 nM. Cells were cultured for 48h at 37 degrees C in 5% CO2 before addition of […] of TLR ligand Pam3CSK4 for 5 hours. The medium was then removed, replaced with […] growth media and cell were transfected with […] of LipidA and TransIT-TKO (Mirus) for 24 hour. At the end of the LipidA treatment, […] of supernatant was transferred to a 384 Greiner Bio-one non-binding low volume plate and […] of IL-1a HTRF reagent (Cisbio, 62MIL1APEH) was added and incubated at room temperature overnight. The plates were read on an EnVision plate reader (PerkinElmer). Cell viability was measured by adding 20ul Cell Titer Glo to the original plate and running a luminescence read on the EnVision. The quantified IL-1a signal for each siRNA gene-targeted well was divided by the median of the negative control wells and multiplied by 100 to achieve a negative control normalized value for each well/siRNA. This normalized value was then used to generate a robust z-score by first taking the log of each value and then by subtracting the median and dividing by the […].

Question: For GGAGGGUAUUAGUGCACUGTT against Ptpn1, which z-score is on record?
Answer: -0.111

Question: For GGGUCAUUUCCUAUGCAGGTT against Olfr866, which z-score is on record?
Answer: -1.24

Question: Which z-score does the source give for CCUAAACUCACUCUUGUGUTT against Chrna6 here?
Answer: -0.000677

Question: Which z-score does the source give for CGGCCUAACAGCCAGACUUTT against 1700013G24Rik here?
Answer: 0.9

Question: With GCAUCUCCCUUAUGUCUGUTT against Nubp2 as the sequence, how does the z-score read?
Answer: 2.12 (active)

Question: Which z-score does the source give for GGAAAAAAAAAAGCAGUGATT against Phactr4 here?
Answer: 0.662

Question: For GGAAAAAUAGGGUGUUUUGTT against Tdg, which z-score is on record?
Answer: 1.96

Question: With GGAAACCAUCUUUGAACUUTT against Specc1l as the sequence, how does the z-score read?
Answer: 0.54

Question: With UGAAUAAGGUGUGGUGCUCTT against Vmn1r148 as the sequence, how does the z-score read?
Answer: 0.607

Question: Which z-score does the source give for GCUCUGACCAUCCUUAGCUTT against Olfr938 here?
Answer: -2.62 (active)

Question: With GGUGCUUGUGGGUAACAAGTT against Rab33a as the sequence, how does the z-score read?
Answer: 1.94

Question: Which z-score does the source give for GGAUCACCCAUACAGGAACTT against Pla2g2f here?
Answer: -2.1 (active)

Question: For GGCUAUCCUCUUUUACCAUTT against Dele1, which z-score is on record?
Answer: -0.374

Question: Which z-score does the source give for GGUGUAGGCUGUCCAAUAATT against Rtel1 here?
Answer: 0.74

Question: With GGACCUAAGCAGAAAACUGTT against Meis3 as the sequence, how does the z-score read?
Answer: 0.789

Question: With GCUACGUAAACGGAAGGCUTT against Abraxas1 as the sequence, how does the z-score read?
Answer: 0.272

Question: With GGAGGACUAGGAGUGAUUGTT against Fggy as the sequence, how does the z-score read?
Answer: -0.363

Question: Which z-score does the source give for GGACAGCUGGACCUAAAGGTT against Slco4a1 here?
Answer: -0.417

Question: Which z-score does the source give for GCAGCCUAUUACCUCAGACTT against Nwd2 here?
Answer: 1.02

Question: Which z-score does the source give for GCACUUGUGACUUAUUGGATT against Vmn2r-ps11 here?
Answer: 0.506

Question: With GGCGGAAGCCAUCUAACUUTT against Arhgef4 as the sequence, how does the z-score read?
Answer: -0.519

Question: With GGAGACUUGCUAAAUGCCCTT against Fkbp7 as the sequence, how does the z-score read?
Answer: -0.0461

Question: With CGGUGAUGGUUCAUUUGCATT against Zmiz2 as the sequence, how does the z-score read?
Answer: 1.36

Question: For CCGGUUACCAAUUGAUAAATT against Smc3, which z-score is on record?
Answer: -1.15

Question: For CCAAGUGGUACGACCAUGATT against Gcnt3, which z-score is on record?
Answer: 1.3

Question: For CGGCUAAAUGCAAGUAAAGTT against Rgma, which z-score is on record?
Answer: -1.07

Question: For GGCAAUUCUUAACCUGUCCTT against Tacc1, which z-score is on record?
Answer: -2.75 (active)

Question: Which z-score does the source give for GGCGAACUGAAGGAUAUGGTT against Anapc5 here?
Answer: 0.835

Question: For CCAAGAGUUGUCAAUAUAATT against Crisp3, which z-score is on record?
Answer: 0.768

Question: For GGCAGCUCUGACUUUAUAATT against Klhdc3, which z-score is on record?
Answer: -1.63

Question: With GGCUUAAUUGCUAGCCAAGTT against Slc7a13 as the sequence, how does the z-score read?
Answer: 0.849

Question: For CCCGAUUACUGGAGUUAAATT against Kbtbd7, which z-score is on record?
Answer: 2.32 (active)

Question: For GGGACGUAAAUCAAAUGAATT against P2ry12, which z-score is on record?
Answer: 0.096

Question: Which z-score does the source give for GCGCAGGUUCAAUGUGGAUTT against Prodh here?
Answer: 1.72

Question: Which z-score does the source give for GGAGGUCUGGAUUAACUGUTT against Cd163l1 here?
Answer: 2.2 (active)

Question: For GGUUUUUGUCCCAUCUUGGTT against Zc3h12d, which z-score is on record?
Answer: 0.228

Question: Which z-score does the source give for GGGCAGAAACAAAAGGUUATT against Tmlhe here?
Answer: 0.917

Question: With GGUGGACUUAUAUGGUUUUTT against St3gal1 as the sequence, how does the z-score read?
Answer: 0.408

Question: With GGUGGUGAAUAUGAUGAUATT against Tsr1 as the sequence, how does the z-score read?
Answer: -0.712

Question: With GCCAUUCAAAAAUCAGCCGTT against Ddi2 as the sequence, how does the z-score read?
Answer: -2.02 (active)

Question: Which z-score does the source give for CCACUUAGGUUAGAAAGAATT against R3hdm1 here?
Answer: -0.77

Question: With GCCCUCUGUGAGUAGUAAUTT against Shroom3 as the sequence, how does the z-score read?
Answer: 0.603

Question: Which z-score does the source give for GGCAAGAAAGAAAGGCCAATT against Rps23 here?
Answer: 0.00872

Question: Which z-score does the source give for “CCAAACGGAAGUAUCUUAUTT against Tmem128” here?
Answer: 0.246

Question: For GUUGUGUUCUGAUUGUUUUTT against Olfr1020, which z-score is on record?
Answer: 2.03 (active)

Question: With GGCCUCCAAUAAAGCUCAGTT against Ttc28 as the sequence, how does the z-score read?
Answer: -2.07 (active)

Question: Which z-score does the source give for CCUAGACAUCAGUAAUGCGTT against Zbtb17 here?
Answer: -0.43

Question: Which z-score does the source give for GGUGGAAGAAGAAAUUGUCTT against Tpd52l2 here?
Answer: -2 (active)

Question: Which z-score does the source give for GGGUUUCUGUUUGAUUCCATT against Gria1 here?
Answer: -0.747

Question: With GGUUUAUAGGCCUUCUUCCTT against Flot2 as the sequence, how does the z-score read?
Answer: -0.763

Question: With GGCCAGGAGAUUCCUAUGATT against Shisa4 as the sequence, how does the z-score read?
Answer: -0.304

Question: For GGUGAUGAAAUUUAUUGAGTT against Gpn1, which z-score is on record?
Answer: -0.127

Question: For GGUCUAUCGCUUGCUUUUUTT against Abca2, which z-score is on record?
Answer: 1.67

Question: Which z-score does the source give for GGAAAAGAAACCAGUUUCUTT against C230012O17Rik here?
Answer: -2.07 (active)

Question: With GGAAAAGGAAGAACUGAUUTT against Sptlc1 as the sequence, how does the z-score read?
Answer: -0.477

Question: For GGUGGUGGAAUGCUAAAAATT against Gys1, which z-score is on record?
Answer: 2.29 (active)

Question: For GGGUCUAUCAGCUACAUCATT against Acsl6, which z-score is on record?
Answer: -1.28

Question: For GCCCUGUUUACACCUCUGATT against Sec23a, which z-score is on record?
Answer: -1.38

Question: With GGACCAGCUUUUCAACAUUTT against F8 as the sequence, how does the z-score read?
Answer: 0.141

Question: With GCCGAUGACACUAUCUACCTT against Cryz as the sequence, how does the z-score read?
Answer: 0.465

Question: Which z-score does the source give for GAUAACAAGCAUCUCAUGUTT against Krtap6-5 here?
Answer: -0.411

Question: For GGGCAAUAAGAUGUACGUUTT against Eomes, which z-score is on record?
Answer: 3.24 (active)

Question: Which z-score does the source give for GGCAUUUAUUAUCAGGCUGTT against Pes1 here?
Answer: 0.665

Question: With CCCAUGUACCACUUUGUCATT against Olfr430 as the sequence, how does the z-score read?
Answer: -2.05 (active)

Question: With GCUGAGAGUAUCCUUAUUCTT against Fhdc1 as the sequence, how does the z-score read?
Answer: 0.374

Question: For GGAGGAGAUUGUCCAGAAATT against Ecm1, which z-score is on record?
Answer: 1.2

Question: For GCGAUAUGCCCUAACUGGATT against Mmp24, which z-score is on record?
Answer: 0.967

Question: Which z-score does the source give for GGUGCAAGUUUUGGUGGGATT against Etfbkmt here?
Answer: 0.35

Question: With GGGUGUGUUUUUAUGUGUUTT against Lcp2 as the sequence, how does the z-score read?
Answer: 2.57 (active)
